Assay outcomes deposited in PubChem by Broad Institute.
Pf Dd2 inh: inhibitors of Plasmodium falciparum Dd2 growth | P. falciparum Dd2 growth, SYBR Green, 72 h; hits give low values | activity change, % at 10 µM | 2.3% of 94,000 active | AID 1159554; in the data active = activity change below about -80%; inconclusive = no clear call, values can overlap the other calls
T cruzi growth-1: blocks T. cruzi growth in NIH3T3 culture; T. cruzi beta-gal in NIH3T3, GalScreen luminescence, 90 h; inhibition, % at 8.34 µM; 5.9% of 77,000 active; AID 624255;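 active = mean inhibition above about 93%, with at least 55% of replicates each passing it, limit read from the data, passing the limit was not always enough; inconclusive = only one of those two conditions holds; inactive = neither condition holds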
C diff HTS: C. difficile growth inhibition | AID 1259249 | 0.25% of 86,000 active | growth activity, negative = inhibition, % at 16 µg/mL (by protocol) | Clostridium difficile clinical isolate growth, OD600, 24 h; hits give low values;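 active = mean growth activity at or below -80% and every replicate also at or below -80%; inconclusive = mean at or below -80% but some replicate above -80%; inactive = mean growth activity above -80%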;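 note: 0% = DMSO wells and -100% = levofloxacin 16 µg/mL wells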
T cruzi growth-2: Trypanosoma cruzi proliferation inhibition. shares compounds with T cruzi growth-1. T. cruzi beta-gal in NIH3T3, GalScreen luminescence, 90 h. inhibition, % at 8.35 µM. 72% of 5,600 active;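 active = mean replicate inhibition above about 95% and at least 55% of replicates individually reaching it, limit read from the data; inconclusive = only one of the two criteria is met; inactive = neither criterion is met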
T cruzi growth-3: Trypanosoma cruzi proliferation inhibition | T. cruzi beta-gal in NIH3T3, GalScreen luminescence, 90 h | shares compounds with T cruzi growth-1 | AID 651740 | 21% of 5,600 active | inhibition, % at 2.09 µM;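 active = mean inhibition above about 95%, with at least 55% of replicates also reaching it, limit read from the data; inconclusive = meets just one of the two conditions; inactive = meets neither condition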;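 note: plate controls were neutral control median for no effect and positive control median for full effect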
NIH3T3 tox: kills mouse NIH/3T3 fibroblasts; shares compounds with T cruzi growth-1; NIH/3T3 viability, CellTiter-Glo ATP luminescence, 90 h; cytotoxicity (signal decrease), % at 8.35 µM; 14% of 5,600 active;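 active = mean signal decrease across replicates above about 35% based on untreated-well scatter, with enough replicates individually passing, limit read from the data; inconclusive = no rule stated though some were filed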;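 note: 0% = median of neutral control wells and 100% = median of positive control wells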
NIH3T3 tox 2: NIH/3T3 (mouse) viability loss; AID 651744; shares compounds with T cruzi growth-1; inhibition, % at 24.9 µM; NIH/3T3 viability, CellTiter-Glo ATP luminescence, 90 h; 56% of 5,600 active;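 active = mean loss of cell viability signal at or above a set limit, and enough replicates individually reaching it; inconclusive = meets only the mean limit or only the replicate share; inactive = meets neither condition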;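 note: 0% = median of neutral control wells and 100% = median of positive control wells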
Active calls of the source: *; ? = inconclusive; . = no result shown. Only some compounds are listed: those with a hit (about 6.7% of all), similar ones and a draw of the others.

SMILES	Pf Dd2 inh	T cruzi growth-1	C diff HTS	T cruzi growth-2	T cruzi growth-3	NIH3T3 tox	NIH3T3 tox 2
O=C(C[C@@H]1CC[C@H]2[C@@H](COC[C@H](O)CN2C(=O)Nc2ccc(F)cc2)O1)NCCc1ccncc1	13	65	.	.	.	.	.
COCC#Cc1ccc2c(c1)O[C@@H](CN(C)Cc1ccccc1F)[C@@H](C)CN([C@H](C)CO)S2(=O)=O	-37	5	-5	.	.	.	.
CN(C)C(=O)c1ccc(-c2ccc([C@@H]3[C@@H](C#N)N(C(=O)C4CC4)[C@H]3CO)cc2)cc1	-31	104*	-19	99*	?	2	63*
COc1cccc(-c2ccc3c(c2)[C@@H]2[C@@H](CCN2S(=O)(=O)c2ccccc2OC)[C@@H](CO)N3)c1	4	93	-3	.	.	.	.
CC(C)NC(=O)N1CCCCN2[C@H](CO)[C@@H](c3ccc(C#C[C@H](C)O)cc3)[C@H]2C1	18	31	6	.	.	.	.
CC(=O)N1[C@H](CO)[C@@H](c2ccccc2)[C@@H]1CN(CC1CCC1)C(=O)CN(C)C	-1	27	1	.	.	.	.
C[C@H](CO)N1C[C@H](C)[C@@H](CN(C)C(=O)C2CCCCC2)OCCCC[C@H](C)Oc2ccc(NC(=O)c3ccccc3)cc2C1=O	44	51	-5	.	.	.	.
COc1ccc(-c2ccc([C@@H]3[C@@H](C#N)N(C(=O)C4CCOCC4)[C@H]3CO)cc2)cc1	0	57	4	.	.	.	.
C[C@@H]1CCCCO[C@H](CN(C)C(=O)C2CCCCC2)[C@@H](C)CN([C@@H](C)CO)C(=O)c2cc(NC(=O)Nc3cccc4ccccc34)ccc2O1	-92*	?	-3	103*	102*	-19	-3
CN1[C@H](C(=O)NCc2ccccn2)[C@@H](CO)[C@@H]2Cn3c(ccc(-c4cccc(F)c4)c3=O)[C@@H]21	.	111*	-9	52	5	17	13
CC(=O)N[C@@H]1CC[C@@H](CCNC(=O)Nc2ccc(C(F)(F)F)cc2)O[C@@H]1CO	-10	-35	10	.	.	.	.
CN1C(=O)c2cc(NC(=O)c3ccc(Cl)cc3)ccc2OC[C@H]2O[C@H](CC(=O)NCc3cccc(F)c3)CC[C@H]21	-16	101*	11	67	47	1	14
C[C@@H]1CN([C@H](C)CO)C(=O)c2cc(NC(=O)NC3CCCCC3)ccc2O[C@H]1CN(C)Cc1ccc(-c2ccccc2)cc1	10	105*	30	104*	13	25	17
C[C@H](CO)N1C[C@H](C)[C@@H](CN(C)C(=O)Oc2ccccc2)OCc2ccccc2-c2ccccc2C1=O	-31	24	.	.	.	.	.
C[C@@H]1CN([C@@H](C)CO)C(=O)c2cc(NS(=O)(=O)c3ccc(F)cc3)ccc2O[C@@H](C)CCCCO[C@H]1CN(C)C(=O)c1ccncc1	19	-76	.	.	.	.	.
CNC[C@H]1Oc2ncc(-c3ccc(OC)cc3)cc2C(=O)N([C@@H](C)CO)C[C@@H]1C	-43	.	.	.	.	.	.
COc1cccc(C#Cc2ccc([C@@H]3[C@@H](CO)N(C(=O)C4CCC4)[C@H]3C#N)cc2)c1	-61	90	-3	.	.	.	.
C[C@H](CO)N1C[C@H](C)[C@@H](CN(C)Cc2ccccc2F)Oc2ncc(C3=CCCC3)cc2C1=O	-19	.	0	.	.	.	.
C[C@@H]1CN([C@@H](C)CO)S(=O)(=O)c2ccc(C#CC3CC3)cc2O[C@H]1CN(C)C(=O)Cc1ccncc1	-31	88	0	.	.	.	.
C[C@H]1CN([C@@H](C)CO)S(=O)(=O)c2ccc(C#Cc3ccc(F)cc3)cc2O[C@@H]1CN(C)C(=O)CN(C)C	-65	-7	6	.	.	.	.
Cc1ccccc1S(=O)(=O)N(C)C[C@H]1OCc2ccccc2-c2ccccc2C(=O)N([C@H](C)CO)C[C@@H]1C	-19	?	12	95*	31	-6	2
C[C@@H]1CCCCO[C@@H](CN(C)S(=O)(=O)c2cccs2)[C@H](C)CN([C@@H](C)CO)C(=O)c2cc(NC(=O)Nc3ccc(C(F)(F)F)cc3)ccc2O1	-52	100*	-3	105*	114*	5	-8
CN1[C@@H]2c3ccc(-c4cccc(F)c4)c(=O)n3C[C@@H]2[C@@H](CO)[C@@H]1C(=O)NCc1ccccn1	.	77	-5	.	.	.	.
Cc1noc(C)c1S(=O)(=O)Nc1ccc2c(c1)C(=O)N([C@@H](C)CO)C[C@@H](C)[C@@H](CN(C)CC1CCCCC1)OCCCC[C@H](C)O2	-46	32	-1	.	.	.	.
C[C@@H]1CCCCO[C@H](CN(C)CC2CCCCC2)[C@H](C)CN([C@@H](C)CO)C(=O)c2cc(NC(=O)Cc3ccccc3)ccc2O1	-26	26	9	.	.	.	.
SMILES	Pf Dd2 inh	T cruzi growth-1	C diff HTS	T cruzi growth-2	T cruzi growth-3	NIH3T3 tox	NIH3T3 tox 2
COc1ccc(CN(C)C[C@H]2Oc3c(NC(=O)c4ccncc4)cccc3C(=O)N([C@@H](C)CO)C[C@@H]2C)cc1	1	100*	4	95	80	12	37*
OC[C@H]1[C@H](c2ccc(-c3ccccc3F)cc2)[C@@H]2CN(Cc3ccncc3)CCCCN12	-17	106*	-8	101*	74	30	103*
CN1C(=O)c2cc(NC(=O)C3CC3)ccc2OC[C@H]2O[C@@H](CC(=O)NCc3cccc(F)c3)CC[C@@H]21	-16	17	0	.	.	.	.
N#C[C@H]1[C@@H](c2ccc(C#CC3CC3)cc2)[C@H](CO)N1C(=O)c1cccc(F)c1	-61	94	12	.	.	.	.
COc1ccc(NC(=O)Nc2ccc3c(c2)C(=O)N([C@H](C)CO)C[C@H](C)[C@@H](CN(C)Cc2ccc(Cl)c(Cl)c2)OCCCC[C@@H](C)O3)cc1	-1	122*	0	113*	100*	2	9
COc1ccc(C#Cc2ccc([C@@H]3[C@@H](CO)N4CCCCN(C(=O)Nc5ccccc5)C[C@@H]34)cc2)cc1	-37	111*	6	83	93	31	102*
COc1cccc(C#Cc2ccc([C@H]3[C@H](C#N)N(C(=O)C4CCC4)[C@H]3CO)cc2)c1	-25	97*	0	96*	56	34	63*
Cn1cnc(S(=O)(=O)N2CCCCN3[C@@H](CO)[C@@H](c4ccc(-c5ccc(F)cc5)cc4)[C@@H]3C2)c1	29	27	-12	.	.	.	.
C[C@@H]1CN([C@H](C)CO)C(=O)c2cc(C#Cc3ccccc3)cnc2O[C@@H]1CN(C)C(=O)CCN1CCCCC1	-31	22	5	.	.	.	.
CNC[C@H]1Oc2ccc(NS(=O)(=O)c3cn(C)cn3)cc2CC(=O)N([C@H](C)CO)C[C@@H]1C	42	-7	-10	.	.	.	.
CCN1[C@@H]2c3ccc(/C=C/c4ccccc4)c(=O)n3C[C@@H]2[C@@H](CO)[C@@H]1C(=O)N(C)C	-3	0	20	.	.	.	.
CN(C)CC#Cc1ccc([C@@H]2[C@H]3CN(C(=O)Nc4cc(F)ccc4F)CCCCN3[C@H]2CO)cc1	7	117*	6	43	-30	?	103*
